Experimental data from PubChem BioAssay (NCATS).
Inconclusive results are not listed. The source made the active and inactive calls. The call rests on the fitted dose curve; in most records, active means well fitted inhibition curve with a large enough effect; inconclusive means small, poorly fitted or top-dose-only effect; inactive means flat fitted curve, though single readings scatter.

Experiments:
[1] = qHTS profiling for inhibitors of Plasmodium falciparum proliferation (AID 504749); further: nearly all actives have a fitted effect of over 60% in size;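 on activity, negative = inhibition: 0% = DMSO vehicle and full inhibition = artemisinin control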; conditions: P. falciparum in erythrocytes, SYBR Green DNA, 72 h
Outline: (§1)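 Three-day growth assay of blood-stage parasites in erythrocytes (0.3% parasitemia, 2.5% hematocrit) at 37 C, 5% CO2, quantified by SYBR Green DNA staining after overnight detergent lysis.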

3D7 = assay: as above; conditions: P. falciparum in erythrocytes, SYBR Green DNA, 72 h; series mostly up to 28.7 µM
Outline: as §1

7G8 = assay: as above; conditions: P. falciparum in erythrocytes, SYBR Green DNA, 72 h; series mostly up to 28.7 µM
Outline: as §1

AA1029 = assay: as above; conditions: P. falciparum in erythrocytes, SYBR Green DNA, 72 h; series mostly up to 28.7 µM
Outline: as §1

AS120 = assay: as above; conditions: P. falciparum in erythrocytes, SYBR Green DNA, 72 h; series mostly up to 28.7 µM
Outline: as §1

ATS189 = assay: as above; conditions: P. falciparum in erythrocytes, SYBR Green DNA, 72 h; series mostly up to 28.7 µM
Outline: as §1

ATS95 = assay: as above; conditions: P. falciparum in erythrocytes, SYBR Green DNA, 72 h; series mostly up to 28.7 µM
Outline: as §1

C2A = assay: as above; conditions: P. falciparum in erythrocytes, SYBR Green DNA, 72 h; series mostly up to 28.7 µM
Outline: as §1

CP185 = assay: as above; conditions: P. falciparum in erythrocytes, SYBR Green DNA, 72 h; series mostly up to 28.7 µM
Outline: as §1

CP191 = assay: as above; conditions: P. falciparum in erythrocytes, SYBR Green DNA, 72 h; series mostly up to 28.7 µM
Outline: as §1

CP192 = assay: as above; conditions: P. falciparum in erythrocytes, SYBR Green DNA, 72 h; series mostly up to 28.7 µM
Outline: as §1

CP194 = assay: as above; conditions: P. falciparum in erythrocytes, SYBR Green DNA, 72 h; series mostly up to 28.7 µM
Outline: as §1

CP201 = assay: as above; conditions: P. falciparum in erythrocytes, SYBR Green DNA, 72 h; series mostly up to 28.7 µM
Outline: as §1

CP203 = assay: as above; conditions: P. falciparum in erythrocytes, SYBR Green DNA, 72 h; series mostly up to 28.7 µM
Outline: as §1

CP211 = assay: as above; conditions: P. falciparum in erythrocytes, SYBR Green DNA, 72 h; series mostly up to 28.7 µM
Outline: as §1

CP215 = assay: as above; conditions: P. falciparum in erythrocytes, SYBR Green DNA, 72 h; series mostly up to 28.7 µM
Outline: as §1

CP217 = assay: as above; conditions: P. falciparum in erythrocytes, SYBR Green DNA, 72 h; series mostly up to 28.7 µM
Outline: as §1

CP237 = assay: as above; conditions: P. falciparum in erythrocytes, SYBR Green DNA, 72 h; series mostly up to 28.7 µM
Outline: as §1

CP238 = assay: as above; conditions: P. falciparum in erythrocytes, SYBR Green DNA, 72 h; series mostly up to 28.7 µM
Outline: as §1

CP247 = assay: as above; conditions: P. falciparum in erythrocytes, SYBR Green DNA, 72 h; series mostly up to 28.7 µM
Outline: as §1

[2] = at 28.7 µM (top of the series), parasite line A
[3] = at 28.7 µM (top of the series), parasite line B
Potency means the concentration at half of the fitted maximal effect.

Cc1cn([C@H]2C[C@H](O)[C@@H](CO)O2)c(=O)[nH]c1=O
inactive: activity, negative = inhibition [1, 2] 4.1% | activity, negative = inhibition [1, 3] -3.41% | Potency (3D7) | Potency (7G8) | Potency (AA1029) | Potency (AS120) | Potency (ATS189) | Potency (ATS95) | Potency (C2A) | Potency (CP185) | Potency (CP191) | Potency (CP192) | Potency (CP194) | Potency (CP201) | Potency (CP203) | Potency (CP211) | Potency (CP215) | Potency (CP217) | Potency (CP237) | Potency (CP238) | Potency (CP247)

CCCCCCCCCCCC[n+]1ccc2ccccc2c1
active: Potency ([1]; parasite line A) 794 nM | Potency ([1]; parasite line B) 501 nM | Potency (3D7) 1120 nM | Potency (7G8) 316 nM | Potency (AA1029) 1260 nM | Potency (AS120) 1410 nM | Potency (ATS189) 1000 nM | Potency (ATS95) 2000 nM | Potency (C2A) 708 nM | Potency (CP185) 562 nM | Potency (CP191) 562 nM | Potency (CP192) 601 nM | Potency (CP194) 1.2 µM | Potency (CP201) 1.69 µM | Potency (CP203) 849 nM | Potency (CP211) 675 nM | Potency (CP215) 1.07 µM | Potency (CP217) 891 nM | Potency (CP237) 631 nM | Potency (CP238) 631 nM | Potency (CP247) 891 nM

CC(C(=O)O)c1ccc(N2Cc3ccccc3C2=O)cc1 (centres undefined)
inactive: activity, negative = inhibition [1, 2] 8.3% | activity, negative = inhibition [1, 3] 10.3% | Potency (3D7) | Potency (7G8) | Potency (AA1029) | Potency (AS120) | Potency (ATS189) | Potency (ATS95) | Potency (C2A) | Potency (CP185) | Potency (CP191) | Potency (CP192) | Potency (CP194) | Potency (CP201) | Potency (CP211) | Potency (CP215) | Potency (CP217) | Potency (CP237) | Potency (CP238) | Potency (CP247)

COC(C(=O)C(O)C(C)O)C1Cc2cc3cc(OC4CC(OC5CC(O)C(O)C(C)O5)C(O)C(C)O4)c(C)c(O)c3c(O)c2C(=O)C1OC1CC(OC2CC(OC3CC(C)(O)C(O)C(C)O3)C(O)C(C)O2)C(O)C(C)O1 (centres undefined)
active: Potency ([1]; parasite line A) 158 nM | Potency ([1]; parasite line B) 224 nM | Potency (3D7) 282 nM | Potency (7G8) 70.8 nM | Potency (AA1029) 141 nM | Potency (AS120) 112 nM | Potency (ATS189) 282 nM | Potency (ATS95) 178 nM | Potency (C2A) 251 nM | Potency (CP185) 251 nM | Potency (CP191) 224 nM | Potency (CP192) 3010 nM | Potency (CP194) 3.01 µM | Potency (CP201) 2.69 µM | Potency (CP211) 2690 nM | Potency (CP215) 2.39 µM | Potency (CP217) 282 nM | Potency (CP237) 100 nM | Potency (CP238) 251 nM

CC(C)(C)C(=O)OCOC(=O)[C@@H]1N2C(=O)[C@@H](N=CN3CCCCCC3)[C@H]2SC1(C)C
inactive: activity, negative = inhibition ([1]; at 12.8 µM (top of the series), parasite line A) 1.15% | activity, negative = inhibition ([1]; at 12.8 µM (top of the series), parasite line B) 5.1% | Potency (3D7) | Potency (7G8) | Potency (AA1029) | Potency (AS120) | Potency (ATS189) | Potency (ATS95) | Potency (C2A) | Potency (CP185) | Potency (CP191) | Potency (CP192) | Potency (CP194) | Potency (CP201) | Potency (CP203) | Potency (CP211) | Potency (CP215) | Potency (CP217) | Potency (CP237) | Potency (CP238) | Potency (CP247)

CCCCCCCC(=O)O
inactive: activity, negative = inhibition [1, 2] 5.42% | activity, negative = inhibition [1, 3] 9% | Potency (3D7) | Potency (7G8) | Potency (AA1029) | Potency (AS120) | Potency (ATS189) | Potency (ATS95) | Potency (C2A) | Potency (CP185) | Potency (CP191) | Potency (CP192) | Potency (CP194) | Potency (CP201) | Potency (CP203) | Potency (CP211) | Potency (CP215) | Potency (CP217) | Potency (CP237) | Potency (CP238) | Potency (CP247)

COc1ccc2c3c1O[C@H]1C[C@@H](O)C=C[C@@]31CCN(C)C2
inactive: activity, negative = inhibition [1, 2] 7.86% | activity, negative = inhibition [1, 3] -0.584% | Potency (3D7) | Potency (7G8) | Potency (AA1029) | Potency (AS120) | Potency (ATS189) | Potency (ATS95) | Potency (C2A) | Potency (CP185) | Potency (CP191) | Potency (CP192) | Potency (CP194) | Potency (CP201) | Potency (CP203) | Potency (CP211) | Potency (CP215) | Potency (CP217) | Potency (CP237) | Potency (CP238) | Potency (CP247)

COC(=O)[C@H]1[C@H]2C[C@@H]3c4[nH]c5ccccc5c4CCN3C[C@H]2C[C@@H](OC(=O)c2cc(OC)c(OC)c(OC)c2)[C@@H]1OC
active: Potency ([1]; parasite line A) 355 nM | Potency ([1]; parasite line B) 631 nM | Potency (3D7) 891 nM | Potency (7G8) 50.1 nM | Potency (AA1029) 282 nM | Potency (AS120) 199 nM | Potency (ATS189) 708 nM | Potency (ATS95) 398 nM | Potency (C2A) 282 nM | Potency (CP185) 398 nM | Potency (CP191) 398 nM | Potency (CP192) 338 nM | Potency (CP194) 0.536 µM | Potency (CP201) 0.849 µM | Potency (CP211) 601 nM | Potency (CP215) 0.757 µM | Potency (CP217) 355 nM | Potency (CP237) 126 nM | Potency (CP238) 355 nM | Potency (CP247) 398 nM

O=C(O)CCC(=O)C(=O)O
inactive: activity, negative = inhibition [1, 2] 2.78% | activity, negative = inhibition [1, 3] 9.14% | Potency (3D7) | Potency (7G8) | Potency (AA1029) | Potency (AS120) | Potency (ATS189) | Potency (ATS95) | Potency (C2A) | Potency (CP185) | Potency (CP191) | Potency (CP192) | Potency (CP194) | Potency (CP201) | Potency (CP203) | Potency (CP211) | Potency (CP215) | Potency (CP217) | Potency (CP237) | Potency (CP238) | Potency (CP247)

O=CCCCC=O
active: Potency (7G8) 10000 nM
inactive: activity, negative = inhibition [1, 2] -0.127% | activity, negative = inhibition [1, 3] 0.568% | Potency (3D7) | Potency (AA1029) | Potency (AS120) | Potency (ATS95) | Potency (C2A) | Potency (CP185) | Potency (CP191) | Potency (CP192) | Potency (CP194) | Potency (CP201) | Potency (CP211) | Potency (CP215) | Potency (CP217) | Potency (CP237) | Potency (CP238) | Potency (CP247)
